Measurements as given in PubChem BioAssay (Tox21).
Inconclusive results are not listed. Calls of active or inactive are those of the source. Unless noted, calls come from the whole dose curve; as a rule, active = well fitted curve in the direction sought with a large enough effect in the repeat runs; inconclusive = weak or mixed curves; inactive = no such curve, though single readings can be large; an effect the other way counts as inactive or inconclusive.

Experiments:
[1] = qHTS assay to identify small molecule phospholipidosis (PLD) inducers (AID 1259344; active = well fitted curve in the direction sought with a large enough effect; an effect the other way counts as inactive or inconclusive)
In short: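 Quantitative HTS in HepG2: compound plus LipidTOX Red dye for 24 h, paraformaldehyde fixation with Hoechst 33342, widefield high-content imaging; amiodarone as positive and DMSO as negative control.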

[2] = qHTS assay to identify small molecule HDAC inhibitors (AID 1259364);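 note: wild-type HCT-116 cells with endogenous class I/II HDAC activity; top concentration of the series differs between compounds; nearly all actives have a fitted effect of over 45% in size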
In short: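 Read-out: luminescence of HDAC-Glo I/II reagent, 30 min RT, reflecting class I/II deacetylase activity in whole HCT-116 cells pre-exposed 2 h to DMSO-dissolved compounds.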

[3] = qHTS assay to identify small molecule HDAC inhibitors - cell viability counter screen (AID 1259365); note: series mostly up to about 92 µM; nearly all actives have a fitted effect of over 50% in size
In short: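 Following a 2hr exposure of overnight-plated wild-type HCT-116 cells to DMSO-delivered compounds, CellTiter-Glo was added and luminescence recorded after 30min at room temperature.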

[4] = qHTS assay to identify small molecule agonists of the sonic hedgehog signaling (Shh) pathway - cell viability counter screen (AID 1259366); note: nearly all actives have a fitted effect of over 50% in size
In short: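 After a 4hr attachment at 37C, NIH/3T3 cells bearing an integrated Gli1-driven luciferase reporter were dosed with compounds. Treatment lasted 24hr, with the final hour including CellTiter-Fluor for a fluorescence viability measurement.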

[5] = qHTS assay to identify small molecule antagonists of the sonic hedgehog signaling (Shh) pathway - cell viability counter screen (AID 1259367); note: nearly all actives have a fitted effect of over 55% in size
In short: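 Seed 3T3 Gli1-Luc cells at 2,000 per well; incubate 4 hr; add compound in DMSO, then conditioned medium; incubate at 37C with 5% CO2; add CellTiter-Fluor after 23 hr; read fluorescence 1 hr later.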

[6] = qHTS assay to identify small molecule antagonists of the sonic hedgehog signaling (Shh) pathway (AID 1259369; calls by dose curve; note: nearly all actives have a fitted effect of over 45% in size)
In short: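 For antagonist detection, the reporter line received test compounds together with conditioned medium, incubated 24hr at 37 C, 5% CO2, then luminescence was recorded following 30min room-temperature luciferase reagent incubation.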

[7] = qHTS assay to identify small molecule agonists of the androgen receptor (AR) signaling pathway in the presence of an antagonist - cell viability counter screen (AID 1259379);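 note: MDA-kb2 human breast cancer cells carrying an MMTV luciferase reporter; series mostly up to about 92 µM; nearly all actives have a fitted effect of over 25% in size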
In short: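 Seed MDA-kb2 at 3,000 cells/well; incubate 5 hr, 37C, 0% CO2. Add nilutamide to 3.0uM final, then pin compounds at 15 concentrations. Incubate 16 hr. Add CellTiter-Fluor at 15 hr, read fluorescence after 1 hr.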

[8] = qHTS assay to identify small molecule agonists of the estrogen receptor beta (ER-beta) signaling pathway - cell viability counter screen (AID 1259380); note: nearly all actives have a fitted effect of over 30% in size; note: potency is the fitted concentration of half-maximal effect
In short: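 CellTiter-Glo read, 30 min RT, same wells as bla assay; cells ER-beta-UAS-bla HEK293T; 16 hr compound, 37C; medium 2% charcoal-stripped FBS.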

[9] = biological target: Androgen receptor (Homo sapiens) (UniProt P10275); assay: qHTS assay to identify small molecule agonists of the androgen receptor (AR) signaling pathway in the presence of an antagonist (AID 1259381; calls by dose curve; note: nearly all actives have a fitted effect of over 15% in size)
Sequence of Androgen receptor (Homo sapiens) (P10275 whole entry, looked up): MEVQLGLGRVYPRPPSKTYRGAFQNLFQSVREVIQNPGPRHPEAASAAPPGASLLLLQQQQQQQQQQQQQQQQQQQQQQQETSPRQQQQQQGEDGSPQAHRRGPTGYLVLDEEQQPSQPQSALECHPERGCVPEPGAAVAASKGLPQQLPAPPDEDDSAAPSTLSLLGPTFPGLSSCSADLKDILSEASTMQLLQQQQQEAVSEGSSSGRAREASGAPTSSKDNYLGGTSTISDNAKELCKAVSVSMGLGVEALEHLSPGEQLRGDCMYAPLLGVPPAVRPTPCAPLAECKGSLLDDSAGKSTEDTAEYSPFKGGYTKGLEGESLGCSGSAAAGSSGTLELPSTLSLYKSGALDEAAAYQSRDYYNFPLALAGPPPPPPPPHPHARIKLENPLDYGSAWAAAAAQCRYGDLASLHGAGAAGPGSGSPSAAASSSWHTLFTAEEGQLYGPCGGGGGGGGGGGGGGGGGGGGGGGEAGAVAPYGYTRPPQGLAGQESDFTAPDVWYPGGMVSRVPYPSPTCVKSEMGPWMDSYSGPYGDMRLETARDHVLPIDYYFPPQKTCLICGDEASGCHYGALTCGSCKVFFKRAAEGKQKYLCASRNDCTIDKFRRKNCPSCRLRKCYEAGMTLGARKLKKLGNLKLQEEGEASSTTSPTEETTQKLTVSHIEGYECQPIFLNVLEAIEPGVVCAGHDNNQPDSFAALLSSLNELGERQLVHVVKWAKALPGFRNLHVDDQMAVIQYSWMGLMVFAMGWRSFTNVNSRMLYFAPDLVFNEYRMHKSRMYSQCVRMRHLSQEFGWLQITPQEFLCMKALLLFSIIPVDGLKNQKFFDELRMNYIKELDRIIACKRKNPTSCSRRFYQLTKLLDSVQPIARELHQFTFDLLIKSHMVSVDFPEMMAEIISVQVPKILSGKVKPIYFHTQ
In short: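 Test compounds at 15 concentrations were incubated for 16hr with MDA-kb2 reporter cells in presence of 3.0uM nilutamide (final). Signal: ONE-Glo luciferase luminescence.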

[10] = qHTS assay to identify small molecule antagonists of the estrogen receptor beta (ER-beta) signaling pathway - cell viability counter screen (AID 1259382); note: nearly all actives have a fitted effect of over 55% in size; note: potency is the fitted concentration of half-maximal effect;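 for activity change, negative = cytotoxicity: HEK293T cells carrying ER-beta-UAS-bla reporter stimulated with estradiol; series mostly up to about 92 µM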
In short: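 In this multiplexed counter screen, cells were seeded at 2,000 per well in medium with 2% charcoal-stripped FBS and incubated 6 hr before compound and 1nM final E2 were added. Sixteen hours later, ATP-based luminescence reported viability.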

[11] = qHTS assay to identify small molecule agonists or antagonists of the thyroid stimulating hormone receptor (TSHR) signaling pathway - wild type cell line counter screen (AID 1259384; calls by dose curve)
In short: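 Wild-type Hek293 cells, 800/well, 18 h at 37C, then compound with Ro20-1724 for 30 min RT. cAMP by HTRF (cAMP-d2/anti-cAMP cryptate), 1 h RT, fluorescence read. 15 concentrations, triplicates.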

[12] = qHTS assay to identify small molecule agonists of the estrogen receptor alpha (ER-alpha) signaling pathway in the presence of an antagonist - cell viability counter screen (AID 1259386);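 note: series mostly up to about 92 µM; cells exposed to compounds for 22 h at 37 °C before the viability read; nearly all actives have a fitted effect of over 30% in size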
In short: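 Viability counter screen using VM7Luc4E2 (full-length ER-alpha, four ERE-luciferase). The cells were treated with compounds alongside ICI-182,780 10.0nM for 22hr, and live-cell protease fluorescence was quantified with CellTiter-Fluor.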

[13] = biological target: Progesterone receptor (Homo sapiens) (UniProt P06401); assay: qHTS assay to identify small molecule agonists of the progesterone receptor (PR) signaling pathway (AID 1346784; calls by dose curve; note: nearly all actives have a fitted effect of over 30% in size)
Sequence of Progesterone receptor (Homo sapiens) (P06401 whole entry, looked up): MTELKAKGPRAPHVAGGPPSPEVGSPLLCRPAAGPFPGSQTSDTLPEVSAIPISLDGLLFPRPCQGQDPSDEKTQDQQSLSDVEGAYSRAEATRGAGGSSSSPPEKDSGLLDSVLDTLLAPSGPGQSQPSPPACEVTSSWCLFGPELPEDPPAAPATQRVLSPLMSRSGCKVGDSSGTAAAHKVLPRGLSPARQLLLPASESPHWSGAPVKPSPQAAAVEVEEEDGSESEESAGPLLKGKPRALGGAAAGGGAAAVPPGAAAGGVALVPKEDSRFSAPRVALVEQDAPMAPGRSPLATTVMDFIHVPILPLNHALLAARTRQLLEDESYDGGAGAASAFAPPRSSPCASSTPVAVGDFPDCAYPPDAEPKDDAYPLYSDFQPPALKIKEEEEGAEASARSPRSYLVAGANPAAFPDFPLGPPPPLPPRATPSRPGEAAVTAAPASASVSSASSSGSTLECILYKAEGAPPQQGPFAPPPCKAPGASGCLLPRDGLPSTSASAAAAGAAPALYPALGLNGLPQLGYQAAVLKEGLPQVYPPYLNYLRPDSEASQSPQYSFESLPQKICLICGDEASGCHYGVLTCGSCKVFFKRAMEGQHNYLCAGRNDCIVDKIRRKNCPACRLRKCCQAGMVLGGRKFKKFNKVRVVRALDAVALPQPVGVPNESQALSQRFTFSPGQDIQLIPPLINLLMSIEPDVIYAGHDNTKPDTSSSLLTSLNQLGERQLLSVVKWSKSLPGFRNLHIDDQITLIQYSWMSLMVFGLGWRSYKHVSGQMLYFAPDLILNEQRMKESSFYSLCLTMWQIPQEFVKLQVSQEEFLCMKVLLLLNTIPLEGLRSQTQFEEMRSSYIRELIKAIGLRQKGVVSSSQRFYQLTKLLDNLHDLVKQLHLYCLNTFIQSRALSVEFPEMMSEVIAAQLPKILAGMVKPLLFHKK
In short: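 Using charcoal-stripped serum (2%) to limit endogenous steroids, PR-UAS-bla HEK 293T cells received compounds for 16 hr at 37C after 6 hr plating; beta-lactamase FRET fluorescence was recorded following 2 hr substrate loading at room temperature.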

[14] = biological target: Progesterone receptor (Homo sapiens) (UniProt P06401); assay: qHTS assay to identify small molecule antagonists of the progesterone receptor (PR) signaling pathway (AID 1346795; active = well fitted inhibition curve with a large enough effect in the signal ratio in the repeat runs, not every such curve was filed as active; the % refers to the signal ratio)
In short: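 Inhibition of R5020-induced (1 nM final) beta-lactamase reporter signal in PR-UAS-bla HEK293T cells was scored by FRET fluorescence after overnight (16 hr) compound treatment.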

[15] = biological target: Thyrotropin receptor (Homo sapiens) (UniProt P16473); assay: qHTS assay to identify small molecule antagonists of the thyroid stimulating hormone receptor (TSHR) signaling pathway (AID 1259385; calls by dose curve; note: nearly all actives have a fitted effect of over 20% in size)
Sequence of Thyrotropin receptor (Homo sapiens) (P16473 whole entry, looked up): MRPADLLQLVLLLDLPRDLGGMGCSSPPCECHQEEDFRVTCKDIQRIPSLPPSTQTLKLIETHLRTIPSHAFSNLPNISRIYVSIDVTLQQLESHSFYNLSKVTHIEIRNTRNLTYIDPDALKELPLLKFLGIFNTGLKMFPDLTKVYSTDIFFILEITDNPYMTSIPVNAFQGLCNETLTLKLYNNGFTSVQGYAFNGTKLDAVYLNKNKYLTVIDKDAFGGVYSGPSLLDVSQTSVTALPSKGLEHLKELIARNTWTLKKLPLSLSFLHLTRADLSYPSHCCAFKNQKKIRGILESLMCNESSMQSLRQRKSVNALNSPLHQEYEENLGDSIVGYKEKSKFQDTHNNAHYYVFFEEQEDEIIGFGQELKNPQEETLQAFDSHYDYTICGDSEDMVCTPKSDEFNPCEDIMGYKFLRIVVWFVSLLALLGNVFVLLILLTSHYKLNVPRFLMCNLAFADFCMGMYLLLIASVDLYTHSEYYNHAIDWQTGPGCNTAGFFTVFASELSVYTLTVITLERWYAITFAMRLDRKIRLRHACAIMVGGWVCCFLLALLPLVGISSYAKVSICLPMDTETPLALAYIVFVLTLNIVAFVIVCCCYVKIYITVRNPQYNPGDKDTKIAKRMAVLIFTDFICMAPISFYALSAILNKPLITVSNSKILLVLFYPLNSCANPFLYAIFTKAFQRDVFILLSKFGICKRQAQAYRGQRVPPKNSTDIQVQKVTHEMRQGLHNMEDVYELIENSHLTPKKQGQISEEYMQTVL
In short: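 TSHR-HEK293 cells (800/well) plated 18 h, then compounds with Ro20-1724 and TSH at 1.5 ng/mL final, 30 min at room temperature. cAMP quantified by HTRF (cAMP-d2/anti-cAMP-cryptate, 1 h); 15 concentrations in triplicate.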

[16] = qHTS assay to identify small molecule agonists of the sonic hedgehog signaling (Shh) pathway (AID 1259368; calls by dose curve;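 note: NIH/3T3-derived 3T3Gli1-Luc cells carrying a stable Gli1-driven firefly luciferase reporter; series mostly up to about 92 µM; nearly all actives have a fitted effect of over 15% in size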)
In short: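 A Gli1 transcriptional response element controlled firefly luciferase in 3T3Gli1-Luc cells. Compounds and a positive control were added 4 hr after plating, and cells were incubated a further 24 hr at 37 C before luminescence detection.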

[17] = biological target: Estrogen receptor beta (Homo sapiens) (UniProt Q92731); assay: qHTS assay to identify small molecule agonists of the estrogen receptor beta (ER-beta) signaling pathway (AID 1259377; active = well fitted activation curve with a large enough effect in the signal ratio in the repeat runs, not every such curve was filed as active; the % refers to the signal ratio)
Sequence of Estrogen receptor beta (Homo sapiens) (Q92731 whole entry, looked up): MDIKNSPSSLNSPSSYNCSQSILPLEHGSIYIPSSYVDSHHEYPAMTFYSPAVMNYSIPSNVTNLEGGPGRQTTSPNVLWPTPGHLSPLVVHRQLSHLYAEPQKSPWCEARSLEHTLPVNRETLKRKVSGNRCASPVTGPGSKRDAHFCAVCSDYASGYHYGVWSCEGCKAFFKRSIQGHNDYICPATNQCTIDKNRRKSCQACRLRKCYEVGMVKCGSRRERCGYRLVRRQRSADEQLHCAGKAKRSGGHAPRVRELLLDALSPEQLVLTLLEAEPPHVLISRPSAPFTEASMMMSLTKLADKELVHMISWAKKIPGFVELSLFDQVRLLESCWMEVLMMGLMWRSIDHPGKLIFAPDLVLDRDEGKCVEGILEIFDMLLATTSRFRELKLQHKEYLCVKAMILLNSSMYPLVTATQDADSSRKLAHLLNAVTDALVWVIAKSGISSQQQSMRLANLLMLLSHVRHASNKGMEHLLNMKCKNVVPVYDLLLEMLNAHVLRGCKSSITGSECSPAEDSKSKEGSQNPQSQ
In short: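 In HEK293T cells bearing a UAS-beta-lactamase reporter under ER-beta control, DMSO-delivered compounds were incubated for 16 hr at 37C. Activity was detected as fluorescence 2 hours after LiveBLAzer B/G FRET substrate addition.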
% is set by controls: 0 for no effect and ±100 for the full control effect.

NC(=S)N/N=C/c1cccnc1
inactive: Potency [1] | Potency [2] | outcome [3] | Potency [4] | Potency [5] | Potency [6] | Potency [7] | Potency [8] | Potency [9] | Potency [10] | Potency [11] | Potency [12] | outcome [13] | Potency [14]

COc1ccc([C@@H]2Sc3ccccc3N(CCN(C)C)C(=O)[C@@H]2OC(C)=O)cc1
active: Potency [8] 15 µM | Potency [10] 21.1 µM
inactive: Potency [1] | outcome [3] | Potency [4] | Potency [5] | Potency [6] | Potency [7] | Potency [11] | Potency [15] | Potency [12] | outcome [13] | Potency [14]

C[C@@H](C1=C(CCN(C)C)Cc2ccccc21)c1ccccn1
inactive: Potency [1] | Potency [2] | outcome [3] | Potency [5] | outcome [16] | Potency [7] | Potency [10] | Potency [11] | Potency [15] | Potency [12] | outcome [13] | Potency [14]

NC[C@H]1O[C@H](O[C@H]2[C@H](O)[C@@H](O[C@H]3O[C@H](CO)[C@@H](O)[C@H](N)[C@H]3O)[C@H](N)C[C@@H]2N)[C@H](O)[C@@H](O)[C@@H]1O
inactive: Potency [1] | activity change, negative = inhibition [2] -0.959% [at 8.39 µM] | activity change, negative = cytotoxicity [3] 2.31% [at 8.39 µM] | viability change, negative = cytotoxic [4] -24.3% [at 8.39 µM] | viability change, negative = cytotoxic [5] -30.1% [at 8.39 µM] | activity change [16] 1.6% [at 8.39 µM] | activity change, negative = inhibition [6] -24.7% [at 8.39 µM] | activity change, negative = cytotoxicity [7] 1.81% [at 8.39 µM] | activity change, negative = cytotoxicity [8] 5.67% [at 8.39 µM] | activity change, negative = cytotoxicity [10] 0.386% [at 8.39 µM] | activity change, negative = inhibition [15] -7.09% [at 8.39 µM] | activity change, negative = cytotoxicity [12] -3.74% [at 8.39 µM] | activation [13] 0.496% [at 8.39 µM]

CCCCOc1ccc(CC(=O)NO)cc1
active: Potency [8] 9.44 µM
inactive: Potency [1] | Potency [2] | outcome [16] | Potency [17] | Potency [7] | Potency [11] | Potency [15] | outcome [13]
